Source: PubChem BioAssay (NCATS)
“And” between values parts separate entries of the source, which are not always exact repeats. Equal values may be shown once. Inconclusive results are not listed. The source made the active and inactive calls. Unless noted, the call rests on the fitted dose curve; in most records, active means well fitted curve in the direction sought with a large enough effect; inconclusive means small, poorly fitted or top-dose-only effect, or another doubt; inactive means no such curve, though single readings can be large; an effect the other way counts as inactive or inconclusive.

Assays:
[1] = biological target: Thioredoxin reductase 1, cytoplasmic (Rattus norvegicus) (UniProt O89049); assay: qHTS Assay for Substrates of Mammalian Selenoprotein Thioredoxin Reductase 1 (TrxR1) (AID 488772);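 further: NADPH fluorescence in the first read after selenite addition and not the 8 min delta; series mostly up to about 57 µM; 0% is about no effect; a drop in NADPH fluorescence below the no-compound background marks a TrxR1 substrate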
Outline: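 Quantitative HTS in Tris-HCl buffer at pH 7.5 with EDTA and Tween-20, using rat TrxR1, 400 uM NADPH and 400 uM selenite (final). A fall in initial NADPH fluorescence relative to background marked substrate behaviour.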

[2] = biological target: Flap endonuclease 1 (Homo sapiens) (UniProt P39748); assay: qHTS Validation Assay for the Inhibitors of Human Flap endonuclease 1 (FEN1) (AID 488816); further: potency means the concentration at half of the fitted maximal effect
Outline: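 Human FEN1 (10 nM) preincubated 15 min at room temperature with compounds, then flap DNA substrate added at 50 nM final. Fluorescence read at 0 and 15 min; concentration-response fitted with four-parameter Hill equation.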

[3] = biological target: M-phase phosphoprotein 8 (Homo sapiens) (UniProt Q99549); assay: qHTS Validation Assay for Inhibitors for MPP8 Chromodomain Interactions with Methylated Histone Tails (AID 488949); further: nearly all actives have a fitted effect of over 55% in size; further: potency means the concentration at half of the fitted maximal effect
Outline: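 MPP8 (50 nM) was preincubated with biotinylated H3(1-18)K9me3 peptide (50 nM) in PBS pH 7.4, 0.01% Tween-20 for 30 min at room temperature, then with compounds for 30 min; binding was detected by AlphaScreen.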

[4] = biological target: Chromobox protein homolog 1 (Homo sapiens) (UniProt P83916); assay: qHTS Validation Assay for Inhibitors of HP1-beta Chromodomain Interactions with Methylated Histone Tails (AID 488953); further: nearly all actives have a fitted effect of over 50% in size; further: potency means the concentration at half of the fitted maximal effect
Outline: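 HP1-beta (50 nM) preformed 30 min with biotinylated H3(1-18)K9me3 peptide (50 nM) in PBS pH 7.4, 0.01% Tween-20. Compounds added for 30 min at room temperature. Complex disruption read by AlphaScreen with streptavidin donor/nickel chelate acceptor beads (10 ug/mL each).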

[5] = biological target: Methanococcus maripaludis chaperonin (MmCpn) (UniProt Q6LX38); assay: High-Throughput Screening for Modulators of Cytosolic Chaperonin Activity: MmCpn Primary Screen (AID 488978);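 further: 50 nM MmCpn enzyme hydrolysing 30 µM ATP at 37 °C; 0% is about no effect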
Outline: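 MmCpn (50 nM final) was preincubated with compound 5 min at RT, then 30 uM ATP (final) was added and the reaction ran 10 min at 37C. ADP produced was detected by Transcreener HTRF (ex 320 nm; em 590/665 nm).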

[6] = biological target: Transient receptor potential cation channel subfamily V member 1 (Homo sapiens) (UniProt Q8NER1); assay: HTS Assay for Compounds that Act as Enhancers of the Vanilloid Receptor 1 (AID 488979); further: 0% is about no effect
Outline: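 TRPV1 cells loaded with Fluo-8 calcium dye; compound added and Ca2+ signal (ex 480/em 520 nm) followed 3 min, then capsaicin at EC20 added and read 2 more min to detect enhancement.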

[7] = biological target: Thyrotropin receptor (Homo sapiens) (UniProt P16473); assay: qHTS Assay for Antagonists of the Thyroid Stimulating Hormone Receptor (AID 488980); further: series mostly up to about 58 µM; 0% is about no effect
Outline: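 HEK293 cells transfected with human TSHR, suspended in HEPES-buffered HBSS with 70 uM RO 20-1724, were treated with compounds plus TSH at EC80 (4 nM final). cAMP was measured by competitive HTRF (cryptate anti-cAMP antibody, cAMP-d2 acceptor).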

[8] = biological target: D(1A) dopamine receptor (Homo sapiens) (UniProt P21728); assay: HTS Assay for Allosteric Agonists of the Human D1 Dopamine Receptor: Primary Screen for Agonists (AID 488981); further: 0% is about no effect
Outline: (§1)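 Tetracycline-induced HEK293 Trex D1 cells with forced coupling to calcium, loaded with no-wash calcium dye; kinetic fluorescence read 180 s after compound addition for agonism, then a further 180 s after an EC20 dopamine challenge for potentiation.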

[9] = biological target: D(1A) dopamine receptor (Homo sapiens) (UniProt P21728); assay: HTS Assay for Allosteric Agonists of the Human D1 Dopamine Receptor: Primary Screen for Potentiators (AID 488982); further: 0% is about no effect
Outline: as §1

[10] = biological target: D(1A) dopamine receptor (Homo sapiens) (UniProt P21728); assay: HTS Assay for Allosteric Agonists of the Human D1 Dopamine Receptor: Primary Screen for Antagonists (AID 488983);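 further: calcium flux response to an EC80 dopamine challenge measured with no-wash dye; on the % scale 0 is the no-effect control and ±100 the full control effect; nearly all actives have a fitted effect of over 65% in size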
Outline: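 Tetracycline-induced HEK293 T-REx D1 line, force-coupled to calcium flux, read with no-wash calcium dye. Compound added after 10 s baseline, read 180 s for agonism, then EC80 dopamine added and read a further 180 s.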

[11] = biological target: Tyrosyl-DNA phosphodiesterase 1 (Homo sapiens) (UniProt Q9NUW8); assay: Confirmation Assay for Inhibitors of Tyrosyl-DNA Phosphodiesterase (TDP1) (AID 489007); conditions: recombinant human TDP1 enzymatic activity, dose-response; further: potency means the concentration at half of the fitted maximal effect; nearly all actives have a fitted effect of over 40% in size
Outline: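 Recombinant human Tdp1 (1 nM final), expressed in E. coli, preincubated 15 min with compound. Then 15 nM 5'-biotin/3'-phosphotyrosine-FITC DNA substrate added for 5 min at room temperature. AlphaScreen beads (10 ug/ml) added for 10 min; cleavage gives signal loss.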

[12] = Validation screen for small molecules that induce genotoxicity in human embryonic kidney (HEK293T) cells expressing luciferase-tagged ELG1 (AID 493106); further: 0% is about no effect
Outline: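 HEK293T cells expressing luciferase-tagged ELG1, 2,000 cells/well, exposed to compound 16 hr at 37 °C, 5% CO2. Luciferase read after ONE-Glo, 30 min at room temperature; increased signal indicates genetic stress.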

[13] = biological target: ATPase family AAA domain-containing protein 5 (Homo sapiens) (UniProt Q96QE3); assay: Validation screen for small molecules that inhibit ELG1-dependent DNA repair in human embryonic kidney (HEK293T) cells expressing luciferase-tagged ELG1 (AID 493107);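 further: cells co-treated with the DNA-damaging agent 5-fluorouridine alongside compound; series mostly up to about 46 µM; on the % scale 0 is the no-effect control and ±100 the full control effect; inhibitors lower the ELG1-luciferase luminescence signal; nearly all actives have a fitted effect of over 70% in size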
Outline: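 HEK293T cells expressing luciferase-tagged ELG1, 2,000 per well, treated with 5-fluorouridine plus compound for 16 h at 37 C. ONE-Glo luminescence after 30 min at room temperature reports ELG1 reporter level.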

[14] = biological target: Thyrotropin-releasing hormone receptor (Homo sapiens) (UniProt P34981); assay: qHTS for Small Molecule Agonists and Allosteric Enhancers of Human TRH Receptor: Validation Screen for Agonists (AID 493127;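 active means calcium activation more than 3 SD above the typical response in the agonist read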; further: 0% is about no effect); conditions: TRH receptor agonist cell assay; at 2 µM; stronger effect = higher value
Outline: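 TRHR cells loaded with fluo-8 calcium dye; FDSS kinetic fluorescence (Ex 480/Em 530) read at 1 s/cycle after 23 nL compound addition. Agonist-mode calcium response recorded before the 10 nM TRH (EC20) addition.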

[15] = Nrf2 qHTS screen for inhibitors: Validation (AID 493153; active means well fitted inhibition curve with a large enough effect in the main read-out, with a control signal flat, not every such curve was filed as active); conditions: Potency: luciferase luminescence; viability change: measured here: cytotoxicity max response
Outline: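 A549 cells carrying ARE-firefly luciferase reporter, 5000 cells/well in 5% FBS OPTI-MEM, treated with compound over a concentration series for 18-24 h at 37 C. Luciferase luminescence gave Nrf2 activity; CellTiter-Fluor fluorescence gave viability.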

[16] = qHTS for Inhibitors of Cell Surface uPA Generation: Validation Assay (AID 493164); further: 0% is about no effect
Outline: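 RAW 264.7 cells (4000/well) were plated overnight, then exposed for 18 h at 37 C, 5% CO2 to compounds in a 7-point 1:5 titration (2.45 nM–38.3 uM final). Intracellular ATP was read by ATP-Lite luminescence.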

[17] = Validation screen for small molecules that induce DNA re-replication in SW480 colon adenocarcinoma cells (AID 504364); further: 0% is about no effect
Outline: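 SW480 cells (250/well) exposed 48 h at 37 C, 5% CO2, then Hoechst-stained 40 min. Nuclear DNA content imaged by fluorescence scanning (405 nm excitation, 500-530 nm emission); re-replication scored as increased nuclei with elevated intensity.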

[18] = biological target: ATP-dependent 6-phosphofructokinase (Trypanosoma brucei brucei) (UniProt O15648); assay: qHTS Assay to Find Inhibitors of T. brucei phosphofructokinase: hit validation (AID 492961); further: series mostly up to about 51 µM; on the % scale 0 is the no-effect control and ±100 the full control effect
Outline: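 Luminescence from ADP-Glo reports ADP generated as T. brucei PFK (1.25 nM) phosphorylates 0.5 mM fructose-6-phosphate using 0.1 mM ATP. Reactions ran 45 min at room temperature, pH 8.0.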

[19] = biological target: Thioredoxin reductase 1, cytoplasmic (Rattus norvegicus) (UniProt O89049); assay: qHTS Assay for Inhibitors of Mammalian Selenoprotein Thioredoxin Reductase 1 (TrxR1) (AID 488773); conditions: Potency: inhibition;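 further: drop in NADPH fluorescence over an 8 min run after selenite addition; series mostly up to about 57 µM; on the % scale 0 is the no-effect control and ±100 the full control effect; nearly all actives have a fitted effect of over 40% in size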
Outline: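 Steps: enzyme (90 nM) plus NADPH (400 uM final), 5 min at ~22 deg C; compound added, 15 min; selenite (400 uM final) added; fluorescence followed for 8 min. Concentration-response curves derived from the normalized delta values.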

[20] = biological target: Galactokinase (Homo sapiens) (UniProt P51570); assay: qHTS Validation Assay for Inhibitors of Human Galactokinase (GALK) (AID 493189); further: 0% is about no effect
Outline: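 GALK (5 nM) with 35 uM ATP and 100 uM galactose in HEPES pH8.0, MgCl2, NaCl, DTT, BSA; 1 h at room temperature. Residual ATP read by Kinase-Glo Plus luminescence after 10 min.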

D(1A) dopamine receptor (Homo sapiens), sequence (P21728 whole entry, looked up): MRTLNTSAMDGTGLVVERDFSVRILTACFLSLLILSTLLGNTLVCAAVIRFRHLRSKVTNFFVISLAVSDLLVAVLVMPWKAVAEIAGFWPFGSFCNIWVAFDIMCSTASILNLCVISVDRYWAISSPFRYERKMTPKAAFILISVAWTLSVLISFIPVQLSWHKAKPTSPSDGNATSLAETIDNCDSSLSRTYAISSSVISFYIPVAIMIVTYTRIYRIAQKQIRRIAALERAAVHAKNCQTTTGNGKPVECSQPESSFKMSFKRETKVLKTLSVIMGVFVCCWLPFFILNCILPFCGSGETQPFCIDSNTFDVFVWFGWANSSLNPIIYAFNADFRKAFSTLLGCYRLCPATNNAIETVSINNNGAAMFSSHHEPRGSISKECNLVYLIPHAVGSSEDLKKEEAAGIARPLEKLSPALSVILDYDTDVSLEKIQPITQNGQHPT
M-phase phosphoprotein 8 (Homo sapiens), sequence (Q99549 whole entry, looked up): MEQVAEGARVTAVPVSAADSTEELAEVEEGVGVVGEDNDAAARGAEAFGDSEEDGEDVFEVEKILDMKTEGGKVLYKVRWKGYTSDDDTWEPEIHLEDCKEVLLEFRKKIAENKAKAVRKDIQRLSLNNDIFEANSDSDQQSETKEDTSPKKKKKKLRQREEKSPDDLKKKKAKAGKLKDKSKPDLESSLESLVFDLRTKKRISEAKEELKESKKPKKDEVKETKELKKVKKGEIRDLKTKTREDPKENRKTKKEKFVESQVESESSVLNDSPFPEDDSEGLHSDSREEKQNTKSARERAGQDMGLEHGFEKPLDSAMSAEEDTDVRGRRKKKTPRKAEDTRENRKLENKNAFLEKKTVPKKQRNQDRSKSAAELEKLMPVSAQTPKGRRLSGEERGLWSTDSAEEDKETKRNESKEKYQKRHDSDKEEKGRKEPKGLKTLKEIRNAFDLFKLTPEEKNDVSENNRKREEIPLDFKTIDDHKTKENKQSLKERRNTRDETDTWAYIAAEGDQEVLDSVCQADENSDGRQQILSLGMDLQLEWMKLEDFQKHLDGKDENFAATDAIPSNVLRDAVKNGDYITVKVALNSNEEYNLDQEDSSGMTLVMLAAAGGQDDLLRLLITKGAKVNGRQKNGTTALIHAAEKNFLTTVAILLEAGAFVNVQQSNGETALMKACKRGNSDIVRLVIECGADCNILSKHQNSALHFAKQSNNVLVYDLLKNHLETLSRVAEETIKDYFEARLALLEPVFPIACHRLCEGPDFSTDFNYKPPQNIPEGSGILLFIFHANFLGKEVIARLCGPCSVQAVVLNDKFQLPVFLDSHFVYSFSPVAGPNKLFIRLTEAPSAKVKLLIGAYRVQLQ
Thyrotropin receptor (Homo sapiens), sequence (P16473 whole entry, looked up): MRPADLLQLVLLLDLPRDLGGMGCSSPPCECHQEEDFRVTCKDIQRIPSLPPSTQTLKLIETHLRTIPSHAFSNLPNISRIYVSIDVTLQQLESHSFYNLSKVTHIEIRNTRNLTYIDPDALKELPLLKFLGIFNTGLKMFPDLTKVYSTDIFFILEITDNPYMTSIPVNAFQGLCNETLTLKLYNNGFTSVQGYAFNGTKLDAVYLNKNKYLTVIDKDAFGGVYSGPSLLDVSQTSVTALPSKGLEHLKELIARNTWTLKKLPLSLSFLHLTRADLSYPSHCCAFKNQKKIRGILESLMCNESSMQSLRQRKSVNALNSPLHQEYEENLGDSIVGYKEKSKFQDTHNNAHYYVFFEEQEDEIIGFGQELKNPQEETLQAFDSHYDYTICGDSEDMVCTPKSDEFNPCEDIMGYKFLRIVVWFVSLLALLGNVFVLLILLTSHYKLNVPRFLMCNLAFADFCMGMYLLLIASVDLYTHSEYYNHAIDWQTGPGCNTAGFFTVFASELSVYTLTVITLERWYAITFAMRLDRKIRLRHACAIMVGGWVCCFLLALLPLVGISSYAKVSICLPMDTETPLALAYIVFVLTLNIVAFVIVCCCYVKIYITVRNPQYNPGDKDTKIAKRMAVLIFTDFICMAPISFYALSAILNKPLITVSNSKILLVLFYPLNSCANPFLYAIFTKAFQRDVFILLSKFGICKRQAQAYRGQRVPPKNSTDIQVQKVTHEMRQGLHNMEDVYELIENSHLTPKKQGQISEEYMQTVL
ATPase family AAA domain-containing protein 5 (Homo sapiens), sequence (Q96QE3 whole entry, looked up, the tested form may be a part): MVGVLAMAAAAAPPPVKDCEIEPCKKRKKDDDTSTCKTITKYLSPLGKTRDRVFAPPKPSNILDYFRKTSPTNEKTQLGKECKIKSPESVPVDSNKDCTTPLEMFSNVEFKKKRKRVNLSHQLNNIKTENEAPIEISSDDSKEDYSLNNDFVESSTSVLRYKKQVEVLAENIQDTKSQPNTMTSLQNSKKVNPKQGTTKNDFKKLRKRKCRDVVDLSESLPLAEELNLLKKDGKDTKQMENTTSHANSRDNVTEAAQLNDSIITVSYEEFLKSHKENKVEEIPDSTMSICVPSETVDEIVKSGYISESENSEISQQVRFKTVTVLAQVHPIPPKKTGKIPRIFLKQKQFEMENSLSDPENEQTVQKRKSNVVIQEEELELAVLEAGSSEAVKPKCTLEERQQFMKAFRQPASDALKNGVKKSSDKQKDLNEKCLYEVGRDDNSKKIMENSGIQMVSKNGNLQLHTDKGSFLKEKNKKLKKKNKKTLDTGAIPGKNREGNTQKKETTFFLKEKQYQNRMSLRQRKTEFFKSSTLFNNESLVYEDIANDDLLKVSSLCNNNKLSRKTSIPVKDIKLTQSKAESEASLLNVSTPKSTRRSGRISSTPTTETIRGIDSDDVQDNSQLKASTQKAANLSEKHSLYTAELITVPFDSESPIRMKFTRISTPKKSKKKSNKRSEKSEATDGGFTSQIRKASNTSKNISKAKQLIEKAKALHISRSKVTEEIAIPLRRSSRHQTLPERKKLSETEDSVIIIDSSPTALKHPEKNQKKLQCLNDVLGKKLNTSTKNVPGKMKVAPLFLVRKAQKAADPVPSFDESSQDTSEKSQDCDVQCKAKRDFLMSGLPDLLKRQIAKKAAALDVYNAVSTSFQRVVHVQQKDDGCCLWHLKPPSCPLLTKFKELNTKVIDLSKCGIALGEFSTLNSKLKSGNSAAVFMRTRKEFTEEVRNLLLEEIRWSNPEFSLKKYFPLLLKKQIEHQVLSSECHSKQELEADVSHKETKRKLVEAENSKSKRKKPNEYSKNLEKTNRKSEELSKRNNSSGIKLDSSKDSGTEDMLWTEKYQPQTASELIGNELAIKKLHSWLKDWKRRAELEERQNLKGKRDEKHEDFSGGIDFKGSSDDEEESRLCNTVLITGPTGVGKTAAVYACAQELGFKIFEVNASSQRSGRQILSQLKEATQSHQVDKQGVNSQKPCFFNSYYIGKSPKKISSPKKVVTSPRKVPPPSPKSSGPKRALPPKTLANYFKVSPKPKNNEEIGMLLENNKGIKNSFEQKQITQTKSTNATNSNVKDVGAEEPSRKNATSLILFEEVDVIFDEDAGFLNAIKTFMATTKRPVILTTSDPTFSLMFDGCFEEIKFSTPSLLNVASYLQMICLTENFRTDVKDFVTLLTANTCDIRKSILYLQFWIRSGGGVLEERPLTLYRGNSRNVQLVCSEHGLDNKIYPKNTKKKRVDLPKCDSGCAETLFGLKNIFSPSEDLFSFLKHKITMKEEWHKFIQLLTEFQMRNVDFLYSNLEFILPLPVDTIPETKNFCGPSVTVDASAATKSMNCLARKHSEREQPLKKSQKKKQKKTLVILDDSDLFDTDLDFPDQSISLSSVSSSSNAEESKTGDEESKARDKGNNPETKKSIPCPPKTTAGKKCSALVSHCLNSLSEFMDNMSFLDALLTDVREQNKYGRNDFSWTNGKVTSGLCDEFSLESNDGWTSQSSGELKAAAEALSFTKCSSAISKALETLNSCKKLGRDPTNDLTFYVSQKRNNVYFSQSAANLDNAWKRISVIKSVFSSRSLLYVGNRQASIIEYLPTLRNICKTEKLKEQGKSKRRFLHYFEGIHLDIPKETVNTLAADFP
Flap endonuclease 1 (Homo sapiens), sequence (P39748 whole entry, looked up): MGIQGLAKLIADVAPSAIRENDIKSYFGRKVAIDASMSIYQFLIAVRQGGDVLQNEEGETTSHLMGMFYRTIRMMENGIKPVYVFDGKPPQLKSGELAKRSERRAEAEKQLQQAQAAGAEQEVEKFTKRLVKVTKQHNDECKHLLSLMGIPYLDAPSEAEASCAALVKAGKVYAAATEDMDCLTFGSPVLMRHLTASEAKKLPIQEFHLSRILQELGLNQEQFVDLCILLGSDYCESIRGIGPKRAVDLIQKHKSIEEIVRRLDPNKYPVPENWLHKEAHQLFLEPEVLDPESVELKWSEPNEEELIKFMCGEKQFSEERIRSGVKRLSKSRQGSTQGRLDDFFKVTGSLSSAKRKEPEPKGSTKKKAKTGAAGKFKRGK
Methanococcus maripaludis chaperonin (MmCpn), sequence (Q6LX38 1-543): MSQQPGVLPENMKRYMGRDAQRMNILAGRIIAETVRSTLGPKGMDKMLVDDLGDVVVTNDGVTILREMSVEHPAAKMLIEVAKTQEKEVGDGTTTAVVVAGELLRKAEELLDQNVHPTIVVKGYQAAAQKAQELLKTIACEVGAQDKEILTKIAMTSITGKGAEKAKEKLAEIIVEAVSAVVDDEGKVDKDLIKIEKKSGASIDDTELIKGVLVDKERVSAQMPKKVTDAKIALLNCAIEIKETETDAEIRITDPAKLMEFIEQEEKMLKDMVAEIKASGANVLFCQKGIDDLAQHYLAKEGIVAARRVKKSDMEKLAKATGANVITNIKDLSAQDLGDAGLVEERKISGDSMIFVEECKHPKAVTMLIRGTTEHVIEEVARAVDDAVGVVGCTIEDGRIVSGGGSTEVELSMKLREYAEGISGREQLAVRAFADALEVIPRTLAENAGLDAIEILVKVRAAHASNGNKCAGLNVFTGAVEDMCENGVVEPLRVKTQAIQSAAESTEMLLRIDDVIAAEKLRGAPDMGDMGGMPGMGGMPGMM
Chromobox protein homolog 1 (Homo sapiens), sequence (P83916 whole entry, looked up): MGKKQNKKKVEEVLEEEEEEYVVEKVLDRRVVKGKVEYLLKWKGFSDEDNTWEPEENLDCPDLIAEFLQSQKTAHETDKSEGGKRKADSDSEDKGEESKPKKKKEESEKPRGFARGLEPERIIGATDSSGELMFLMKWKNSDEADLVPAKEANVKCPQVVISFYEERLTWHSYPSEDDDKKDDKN

NC(Cc1cc(O)c(O)cc1O)C(=O)O (centres undefined)
inactive: outcome [1] | outcome [5] | outcome [6] | outcome [7] | Potency [8] | Potency [9] | Potency [10] | Potency [12] | Potency [13] | activation [14] 1.06% | Potency [15] | outcome [16] | Potency [17]
active: Potency [2] 670 nM | Potency [3] 501 nM and 474 nM | Potency [4] 316 nM | Potency [11] 4470 nM
-20.4%: viability change [15]

COc1ccc(OC)c(C(O)C(C)N)c1 (centres undefined)
-6.5%: viability change [15]
inactive: outcome [1] | Potency [2] | Potency [3] | Potency [4] | outcome [5] | outcome [6] | outcome [7] | Potency [8] | Potency [9] | Potency [10] | Potency [18] | Potency [12] | Potency [13] | activation [14] 1.12% | Potency [15] | outcome [16] | Potency [17]

C=CCN(C1=NCCN1)c1c(Cl)cccc1Cl
inactive: outcome [1] | Potency [19] | Potency [2] | Potency [3] | Potency [4] | outcome [5] | Potency [9] | Potency [10] | Potency [18] | Potency [12] | Potency [13] | Potency [15] | outcome [16]
-5.34%: viability change [15]

C/C(O)=C(\C#N)C(=O)Nc1cc(Br)ccc1Br
inactive: outcome [1] | Potency [19] | Potency [2] | Potency [3] | outcome [5] | outcome [6] | outcome [7] | Potency [8] | Potency [9] | Potency [10] | Potency [12] | activation [14] 0.0625% | outcome [20] | Potency [17]

C=CCN1C[C@@H](C)N([C@H](c2ccc(C(=O)N(CC)CC)cc2)c2cccc(OC)c2)C[C@@H]1C
inactive: outcome [1] | Potency [19] | Potency [2] | Potency [3] | outcome [5] | outcome [6] | outcome [7] | Potency [8] | Potency [10] | Potency [12] | Potency [13] | activation [14] 2.06% | outcome [16] | Potency [17]

CC(C)(O)[C@@H]1C2OC(=O)[C@@H]1[C@]1(O)C[C@H]3O[C@]34C(=O)O[C@H]2[C@]14C (tested in a mixture with another compound)
inactive: outcome [1] | Potency [19] | Potency [2] | Potency [3] | outcome [5] | Potency [8] | Potency [9] | Potency [10] | Potency [12] | Potency [13] | Potency [15] | outcome [16]
-3%: viability change [15]

C[N+](C)(C)CC#CCN1CCCC1=O
inactive: outcome [1] | Potency [19] | Potency [2] | Potency [3] | outcome [5] | outcome [6] | outcome [7] | Potency [9] | Potency [10] | Potency [12] | Potency [13] | Potency [15] | outcome [16] | outcome [20] | Potency [17]
2.69%: viability change [15]
active: activation [14] 57.8%

CC(=O)OCC1=C(C(=O)O)N2C(=O)[C@@H](NC(=O)CCC[C@@H](N)C(=O)O)[C@H]2SC1
1.57%: viability change [15]
inactive: outcome [1] | Potency [19] | Potency [2] | Potency [3] | outcome [5] | Potency [8] | Potency [10] | Potency [12] | Potency [15] | outcome [16]
